Experimental data published in the supplement of paper PMC13380429.
Unmarked numbers belong to inactive results.

Test system: Vero E6 infected with SARS-CoV-2
Test: inhibition of SARS-CoV-2 cytopathic effect; higher = more antiviral protection, active = above 15
Conditions: 48 h

| SMILES | inhibition of SARS-CoV-2 cytopathic effect (1 nM) | inhibition of SARS-CoV-2 cytopathic effect (8.33 nM) | inhibition of SARS-CoV-2 cytopathic effect (100 nM) | inhibition of SARS-CoV-2 cytopathic effect (833.33 nM) | inhibition of SARS-CoV-2 cytopathic effect (10000 nM) |
| --- | --- | --- | --- | --- | --- |
| CCCC(=O)OCOC(=O)C1=C(C)NC(C)=C(C(=O)OC)C1c1cccc(Cl)c1Cl (stereo not given) [cleviprex] | 3.04% | 3.86% | 2.92% | 0.61% | 4.07% |
| OCCN1CCN(CC/C=C2/c3ccccc3Sc3ccc(Cl)cc32)CC1 [zuclopenthixol] | -1.15% | -3.42% | -1.94% | -3.61% | 8.42% |
| N[C@@H](C(=O)O)[C@@H](OCc1ccccc1)C(=O)O.N[C@H](C(=O)O)[C@H](OCc1ccccc1)C(=O)O | -0.96% | 0.96% | -0.27% | -0.54% | 1.19% |
| Nc1ccc(F)cc1NC(=O)c1ccc(CNC(=O)/C=C/c2cccnc2)cc1 [chidamide] | 0.62% | 0.21% | -1.13% | 1.82% | -0.06% |
| Cc1c(C)c2c(c(C)c1OC(=O)CCC(=O)O)CC[C@@](C)(CCC[C@H](C)CCC[C@H](C)CCCC(C)C)O2 [D-alpha-tocopheryl-succinate] | -5.51% | -5.87% | -7.06% | -5.36% | -2.64% |
| Nc1cc(F)ccc1NC(=O)/C=C/c1cnn(C/C=C/c2ccccc2)c1 | -1.39% | 1.78% | 0.89% | -2.26% | -1.9% |
| CCCCOc1cc(C(=O)OCCN(CC)CC)ccc1N [oxybuprocaine] | 0.54% | 0.93% | 5.2% | 3.06% | -0.68% |
| CC(C)(CO)Cc1cc(C(C)(C)C)c(O)c(C(C)(C)C)c1 | -1.21% | -2.15% | 1.59% | 4.34% | -0.79% |
| O=C(CCCCCCC(=O)Nc1ccccc1)NO [vorinostat] | -0.07% | 0.67% | -0.77% | -5.85% | -23.6% |
| OC[C@H]1NC[C@@H](O)[C@@H](O)[C@@H]1O [1-deoxymannojirimycin] | -5.76% | 0.14% | -0.54% | 1.33% | -0.79% |
| COc1cccc2c1C(=O)c1c(O)c3c(c(O)c1C2=O)C[C@@](O)(C(=O)CO)C[C@@H]3O[C@H]1C[C@H](N2CCO[C@H](OC)C2)[C@H](O)[C@H](C)O1 [nemorubicin] | 1.94% | -5.08% | -8.02% | -7.55% | -7.13% |
| C=C1C(=O)O[C@@H]2[C@H]3C(C)=CC[C@@]34O[C@@]4(C)CC[C@@H]12 [arglabin] | -2.02% | 1.39% | -0.31% | -1.74% | 29.2% (active) |
| CCCOC(=O)c1ccc(O)cc1 [propyl 4-hydroxybenzoate] | -1.38% | -0.18% | -0.42% | 2.26% | -3.05% |
| CCC(=O)O[C@@](Cc1ccccc1)(c1ccccc1)[C@@H](C)CN(C)C [levopropoxyphene] | 7.6% | 2.53% | 1.97% | 0.91% | -3.41% |
| CCCN[C@H]1CCc2nc(N)sc2C1 [pramipexole] | -2.43% | -0.27% | -3.37% | -2.16% | -1.54% |
| CSc1nc(NC2CCCC2)c([N+](=O)[O-])c(NC2CCCC2)n1 | -0.65% | -0.38% | 1.31% | -0.4% | -0.11% |
| C=CCN1CC[C@]23c4c5ccc(O)c4O[C@H]2/C(=N/NC(=O)c2ccccc2)CC[C@@]3(O)[C@H]1C5 [naloxone-benzoylhydrazone] | -0.04% | 0.97% | 0.75% | 5.45% | 0.69% |
